Experimental data published in PubChem BioAssay AID488975 (Johns Hopkins Ion Channel Center, 2010).
In all, about 310,000 compounds went through this assay and about 2,600 (0.84%) were called active.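 Rule for the calls: active = B-score over 3 SD under the library average, and starting fluorescence ratio not unusually high; inactive = the rest.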 For the sample, actives were picked, then their nearest neighbours and some compounds at random.

What follows are molecules tested against High affinity choline transporter 1 (Homo sapiens) (UniProt Q9GZV3) (assay: inhibits the human high affinity choline transporter (AID 488975;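 for B-score: choline stimulus applied at its EC90 after an EC20 pre-addition; B-score computed on integrated fluorescence ratio after choline addition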)). Conditions: CHT-expressing cells, membrane potential dye, choline response, at 10 µM; active compounds read low.
Sequence of High affinity choline transporter 1 (Homo sapiens) (Q9GZV3 whole entry, looked up): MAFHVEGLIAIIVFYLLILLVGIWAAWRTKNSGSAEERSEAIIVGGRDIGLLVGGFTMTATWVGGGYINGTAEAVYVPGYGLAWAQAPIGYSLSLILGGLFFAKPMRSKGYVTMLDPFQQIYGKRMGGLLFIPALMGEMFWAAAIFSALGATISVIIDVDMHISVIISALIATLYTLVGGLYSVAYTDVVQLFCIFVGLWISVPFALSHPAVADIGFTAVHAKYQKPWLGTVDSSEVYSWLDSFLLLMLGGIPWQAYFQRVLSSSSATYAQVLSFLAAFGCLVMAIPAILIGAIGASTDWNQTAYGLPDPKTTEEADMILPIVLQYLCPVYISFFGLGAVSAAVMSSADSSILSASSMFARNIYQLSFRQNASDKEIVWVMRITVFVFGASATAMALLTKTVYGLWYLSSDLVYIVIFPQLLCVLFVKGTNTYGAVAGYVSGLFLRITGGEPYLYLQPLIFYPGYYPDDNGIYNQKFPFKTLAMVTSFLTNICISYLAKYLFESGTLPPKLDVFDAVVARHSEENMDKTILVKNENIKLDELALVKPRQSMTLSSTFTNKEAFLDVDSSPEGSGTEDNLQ

SMILES | B-score
O=C(Nc1ccc(C(=O)N2CCOCC2)cc1)Nc1cccc(C(F)(F)F)c1 | inactive
O=C(O/N=C(/c1ccccc1)c1ccncc1)c1ccccc1[N+](=O)[O-] | -5.03 (active)
COc1ccc(CCNc2cc(N3CCN(C(=O)c4ccccc4OC)CC3)ccc2[N+](=O)[O-])cc1OC | inactive
COc1ccccc1N(C)S(=O)(=O)c1ccc(Cl)c(C(=O)Nc2ccncc2)c1 | inactive
COCCNc1nc(N)c([N+](=O)[O-])c(N2CCCCCC2)n1 | inactive
Cc1nc2sc3c(c2c(=O)n1NC(=O)CCl)CCCC3 | inactive
Cc1ccccc1-n1c(C)cc(/C=C2\NC(=O)NC2=O)c1C | -8.08 (active)
CC(NC(=O)c1ccc(N2CCNCC2)c([N+](=O)[O-])c1)C12CC3CC(CC(C3)C1)C2 (stereo not given) | -5.65 (active)
COc1ccc(C(CNC(=O)c2cccc(S(=O)(=O)Nc3ccccc3Cl)c2)N2CCOCC2)cc1 (stereo not given) | inactive
COc1ccc(S(=O)(=O)N2CCOC2CNC(=O)C(=O)NCc2ccncc2)cc1C (stereo not given) | inactive
O=C(O)Cc1ccc(NCc2ccccc2Cl)cc1 | inactive
O=C(Nc1ccc2c(c1)CCC2)c1cccc(S(=O)(=O)N2CCN(c3ccc(F)cc3)CC2)c1 | inactive
CC(NC(=O)c1ccccc1F)c1cccc2ccccc12 (stereo not given) | inactive
O=C(Nc1cccc2cccnc12)c1cccc(Cl)c1 | inactive
CC(C)Cn1c(CN(Cc2ccccc2)Cc2ccccc2)nc2c1c(=O)n(C)c(=O)n2C | inactive
COCCCNC(=O)CN1C(=O)CSc2ccc(S(=O)(=O)N3CCOCC3)cc21 | inactive
Cc1oc2c(F)c(F)c(F)c(F)c2c1S(=O)(=O)Nc1cccc(C(F)(F)F)c1 | -5.14 (active)
Cc1c(C(=O)OC(C)C)sc(NC(=O)c2cccnc2)c1C#N | -5.25 (active)
CCN(CC)c1ccc(/C=N/NC(=O)CNC(=O)c2cccnc2)cc1 | inactive
O=C(Nc1cccnc1)c1cccc(S(=O)(=O)N2CCCC2)c1 | inactive
CCN(C(=O)CSc1nnnn1-c1ccccc1OC)C1CCS(=O)(=O)C1 (stereo not given) | inactive
O=S(=O)(O)Oc1c[nH]c2ccccc12 | inactive

SMILES | B-score
CCOCCCN(C)C1CCN(C(=O)c2oc3ccccc3c2NC(=O)COc2cccc(C)c2)CC1 | -6.44 (active)
O=C(NNC(=S)NCc1ccco1)C(c1ccccc1)c1ccccc1 | inactive
COc1ccc(NC(=O)c2sc(N3CCOCC3)nc2-c2ccccc2)c(OC)c1 | inactive
O=C(NC1CCCCC1)c1ccc2c(=O)n(CC3CCCO3)c(=O)[nH]c2c1 (stereo not given) | inactive
Cc1ccc2nc(Nc3ccccc3)cc(C)c2c1 | -8.75 (active)
Cc1ccc(Cc2nnc(SCC(=O)Nc3ccccc3C)[nH]c2=O)cc1 | inactive
COc1ccc(Cn2c(=O)sc3ccccc32)cc1OC | -5.56 (active)
COCCNC(=O)c1ccc(Cn2c(SCC(=O)NCC3CCCO3)nc3ccc(Br)cc3c2=O)cc1 (stereo not given) | inactive
CC12CCC(=O)N1C(C(=O)Nc1ccc(F)c(F)c1F)CS2 (stereo not given) | inactive
Cc1ccnc(NC(=O)c2ccco2)n1 | inactive
Cc1nn(C)c(C)c1NS(=O)(=O)c1ccc(OC(F)(F)F)cc1 | inactive
Nc1c(C(=O)Nc2ccc3c(c2)OCCO3)nnn1Cc1ccccc1 | inactive
COc1ccc(/C=C2\SC(=S)N(CC(=O)NNC(=O)c3ccncc3)C2=O)cc1 | inactive
CCCCn1c(N)c(N(CC(C)C)C(=O)c2ccc(Br)o2)c(=O)[nH]c1=O | inactive
CCOC(=O)C1CCN(C(=O)c2oc3ccc(S(=O)(=O)N4CCCCCC4)cc3c2C)CC1 | inactive
Cc1ccc(S(=O)(=O)/N=C(/NC(=S)Nc2c(C)n(C)n(-c3ccccc3)c2=O)c2ccccc2)cc1 | -6.35 (active)
COc1ccc(C(=O)OCC(=O)c2ccc(Cl)s2)c(OC)c1OC | inactive
Cn1cc([N+](=O)[O-])c(C(=O)Nc2cnn(Cc3ccc(F)cc3)c2)n1 | inactive
CCn1c(=O)cc(O)c2ccccc21 | inactive
CS(=O)(=O)N1CCC(C(=O)N2CCN(c3ccccc3)CC2)CC1 | inactive
C[N+](C)(CCCCCC[N+](C)(C)CCCN1C(=O)c2cccc3cccc(c23)C1=O)CCCN1C(=O)c2cccc3cccc(c23)C1=O | inactive
CN(C)c1ccc(C2N(C)C(=O)c3ccccc3N2C)cc1 (stereo not given) | inactive

SMILES | B-score
CCCCN(C(=O)CCNC(=O)NC12CC3CC(CC(C3)C1)C2)c1c(N)n(CCCC)c(=O)[nH]c1=O | inactive
O=C(NCc1ccc(Cl)cc1)C(=O)NCC1CCCN1S(=O)(=O)c1cccs1 (stereo not given) | inactive
CN1CCN(CCCNC(=O)c2ccc(/C=C3\Oc4ccccc4N(Cc4ccc(Cl)cc4)C3=O)cc2)CC1 | -7.25 (active)
COc1ccc(N2CC(NS(=O)(=O)c3ccc4ccccc4c3)CC2=O)cc1 (stereo not given) | inactive
Oc1c(Cl)cc(Cl)c(Cl)c1Cc1c(O)c(Cl)cc(Cl)c1Cl | -6.87 (active)
COc1ccc(S(=O)(=O)N2CCCCC2)cc1NC(=O)c1cc([N+](=O)[O-])ccc1N1CCOCC1 | inactive
CC1CCN(C(=O)CN(c2ccc(Oc3ccccc3)cc2)S(C)(=O)=O)CC1 | -5.53 (active)
Cc1ccc(S(=O)(=O)NCCC(=O)OCC(=O)N(C)c2ccccc2)cc1 | inactive
FC(F)(F)c1ccc2c3n(nc2c1)CCN=C3c1ccc(Cl)cc1 | inactive
COc1ccc(C(=O)NC(=S)NNC(=O)c2c(-c3ccccc3)noc2C)cc1 | inactive
O=C(CN1CCN(c2ccc(O)cc2)CC1)Nc1cc(S(=O)(=O)N2CCOCC2)ccc1Cl | inactive
Cc1cccc(N(Cc2ccccc2)C(=O)c2cc(S(=O)(=O)N3CCOCC3)ccc2F)c1 | inactive
OC(CNCc1ccc2c(c1)OCO2)COc1ccccc1 (stereo not given) | inactive
CC(C)Oc1ccc(CCC(=O)NNC(=S)NCc2ccccc2)cc1 | inactive
COc1ccc(CCNC(=O)C(=O)NCC2OCCN2S(=O)(=O)c2cccs2)cc1OC (stereo not given) | inactive
COc1ccc(N2C(=O)C(Cc3ccccc3)NC2=S)cc1 (stereo not given) | inactive
CC(=O)Nc1ccc(NC(=O)CSC2=NS(=O)(=O)c3ccccc3N2)cc1 | inactive
COc1cccc(-c2nn(-c3ccccc3)cc2/C=C(\C#N)C(=O)NCCCn2ccnc2)c1 | -6.63 (active)
COc1ccc([C@@H]2[C@@H]3C(=O)N(C(C)(C)C)C(=O)[C@@H]3[C@]3(Cc4ccccc4)C(=O)N(c4cccc(Br)c4)C(=O)N23)cc1 | inactive
CCc1noc(C)c1C(=O)Oc1ccc(N(C)S(=O)(=O)c2ccc(C)c(C)c2)cc1 | inactive
O=C(/C=C/c1ccc([N+](=O)[O-])o1)NNC(=O)c1ccc(F)cc1 | inactive
